From PubChem BioAssay
Neddylation inh: inhibitors of cullin neddylation, primary screen, biochemical, TR-FRET, uHTS, NAE and Ubc12. inhibition, % at 25 µM. 0.58% of 360,000 active. AID 651699, 2012; in the data active means inhibition above about 36%
Bfl-1 A1 inh: caspase 3/7 activation in MEF A1-2A-BIM cells, primary screen, A1 inhibitor project, cell-based, luminescence, HTS | AID 2462, 2010 | caspase activation, % (concentration not given with the values) | 0.066% of 330,000 active | Caspase-Glo 3/7 luminescence, 3 h; percent of clofoctol response, vehicle zero;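 active means over half of replicate activation scores above 10%, or exactly half above 10 with the replicate mean above 10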
dFosB activator: activators of delta FosB homodimer, primary screen, biochemical, fluorescence polarization, TAMRA-CDK5 oligo, single point | 0.99% of 340,000 active | purified delta FosB; percent of positive-control signal above neutral wells | AID 493131, 2011 | activation, % at 25 µM | Protein FosB (Mus musculus), P13346;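 active means mean activation above about 17%, with every replicate also reaching it, limit read from the data, passing the limit was not always enough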
Vif imaging: HIV Vif self-association inhibitors, primary screen, imaging, HEK293T, single point; HEK293T cells, Vif self-association by quenched fluorescence, 24 h; inhibition, % at 7.49 µM; 0.35% of 340,000 active; AID 602346, 2012; in the data active means inhibition above about 50%, passing the limit was not always enough
GSIS activator: GLuc luminescence reporter in INS-1E cells, primary screen for activators of glucose-dependent secretion of insulin. INS-1E GLuc reporter insulin secretion, 2-3 h. activation, % at 16.6 µM. 0.61% of 370,000 active;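 active means lowest replicate activation of at least 40%, so every replicate reaches that level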
A number is an active result; 0 = inactive; ? = inconclusive; - = no result given. A selection: hits, their analogues and other compounds. The true share with any hit is near 1.9%.

SMILES	Neddylation inh	Bfl-1 A1 inh	dFosB activator	Vif imaging	GSIS activator
N#Cc1ccc(-c2ccc(C3[C@@H]4CN(C(=O)Nc5ccc(C(F)(F)F)cc5)C[C@H]3N4)cc2)cc1 (stereo partly specified)	-	-	-	-	0
Cc1ccc(/C=C/C(=O)O)cc1S(=O)(=O)N1CCc2ccccc21	0	0	0	58	0
CC(C)C[C@@H]1COCc2cn(nn2)CC[C@H](Cc2cccc(Cl)c2)C(=O)N1	-	-	-	-	0
O=C(NC1CCCCC1)C(c1ccc(F)cc1)N(CCc1ccccc1)C(=O)CN1C(=O)c2ccccc2S1(=O)=O (stereo unspecified)	0	18	0	0	-
COCc1[nH]nc2c1C(c1ccc(F)cc1)NC2=O (stereo unspecified)	-	-	-	-	0
CC(=O)Nc1nc2nc(-c3ccccc3)cc(-c3ccccc3)n2n1	0	0	0	-	-
Cc1cccc(C)c1NC(=O)NC1CCc2ccccc21 (stereo unspecified)	0	0	0	0	119
COc1ccc(C2C3=C(CC(C)(C)CC3=O)Nc3cc4c(cc32)OCO4)cc1 (stereo unspecified)	-	0	0	0	0
Cc1noc(C)c1S(=O)(=O)N(C)C[C@H]1Oc2ccc(NC(=O)Nc3ccc4c(c3)OCO4)cc2CC(=O)N([C@@H](C)CO)C[C@@H]1C	-	-	-	-	0
CO[C@H]1CN(C)C(=O)c2cc(NS(C)(=O)=O)ccc2OC[C@@H](C)N(Cc2nccs2)C[C@@H]1C	-	-	-	-	0
COCC(=O)N1[C@H](CO)[C@H](c2ccccc2)C12CN(C(=O)Cc1ccccn1)C2	-	-	-	-	0
C[C@H]1CN([C@@H](C)CO)C(=O)c2cc(-c3cccc(C#N)c3)cnc2O[C@@H]1CN(C)C(=O)C1CC1	-	-	-	-	0
COc1ccc(NCc2nnc(SCC(=O)c3ccc(OC)cc3)o2)cc1	0	0	0	0	-
O=C(NC1CCCC1)C(C1CC1)n1c(-c2ccccn2)nc2ccccc21 (stereo unspecified)	0	-	-	-	43
Cc1csc(NC(=O)CSCC(=O)O)c1-c1nc2ccccc2s1	44.4	0	0	0	0
OCCCNc1c2ccccc2nc2ccccc12	0	0	19	0	0
Oc1ccc(/C=N/Nc2nccnc2Cl)c(O)c1	0	0	0	81	-
CC1Nc2ncnc(N3CCc4ccccc4C3)c2N(Cc2ccc(Cl)cc2)C1=O (stereo unspecified)	0	0	?	0	74
Cc1ccccc1-c1nc(-c2ccc(NC(=O)c3ccc4c(c3)OCO4)cc2)no1	0	0	0	0	-
Cc1ccc(OCC(=O)NNC(=O)c2ccc(NC(=O)C3CC3)cc2)c(C)c1	0	0	34	0	0
O=C1N[C@H](Cc2ccccc2)COCc2cnnn2CC[C@@H]1Cc1ccc(-c2ccccc2)cc1	-	-	-	-	0
COc1ccc(S(=O)(=O)N(C)C[C@@H]2OCCCC[C@H](C)Oc3ccc(NS(=O)(=O)c4c(C)noc4C)cc3C(=O)N([C@H](C)CO)C[C@H]2C)cc1	-	-	-	-	0
O=[N+]([O-])/C(=C\Nc1ccccc1)S(=O)(=O)c1ccccc1	0	0	0	0	52
Cc1cc(=O)oc2cc(NC(=O)Cc3ccccc3)ccc12	0	0	0	0	-
Cc1ccccc1SCC(=O)Nc1ccc(N2CCOCC2)cc1	0	0	0	0	0
SMILES	Neddylation inh	Bfl-1 A1 inh	dFosB activator	Vif imaging	GSIS activator
Fc1ccccc1-c1nc2nc3ccccc3nc2n1CC1CCCO1 (stereo unspecified)	46	0	0	0	0
Cc1sc2nc(CN3CCOCC3)nc(N3CCN(S(=O)(=O)c4ccccc4)CC3)c2c1C	0	0	0	0	0
Cc1noc(C)c1S(=O)(=O)Nc1ccc2c(c1)C(=O)N([C@@H](C)CO)C[C@H](C)[C@H](CN(C)S(=O)(=O)c1cccs1)OCCCC[C@H](C)O2	-	-	-	-	0
c1cc2c3c(cccc3c1)NC1(CCCCCC1)N2	0	?	23	0	-
Cc1cccn2c(=O)c3cc(C(=O)NC4CCCC4)sc3nc12	64	0	0	0	0
OC[C@H]1[C@@H](c2ccccc2)C2(CN(Cc3nccs3)C2)N1Cc1ccncc1	-	-	-	-	0
CCS(=O)(=O)N1CC2(CN(C(=O)c3cccnc3)C2)c2c(n(C)c3cc(OC)ccc23)[C@H]1CO	-	-	-	-	0
COc1ccc(-c2cc3ccccc3n2CC(O)CNC(CO)(CO)CO)cc1 (stereo unspecified)	45.1	0	0	0	-
O=C(O)c1cccc(N/N=C/c2sc(N3CCOCC3)nc2-c2ccccc2)c1	41.0	0	0	0	41.5
N/C(=N\N=Cc1ccc2c(c1)OCO2)NN=Cc1ccc2c(c1)OCO2	41.5	-	42.0	0	0
COc1ccc(-c2ccc(SCC(=O)N3CCOCC3)nn2)cc1OC	0	0	0	0	84
Cc1ccc(NC(=O)CSC(C)C(=O)OCC(=O)N2CCN(C(=O)c3ccco3)CC2)cc1 (stereo unspecified)	0	0	0	61	0
C=CC(=O)Nc1ccc(N(C)c2ccnc(Nc3ccc(N4CCN(C)CC4)cc3)n2)cc1	0	-	50	0	0
c1ccc(-n2ncc3c(NCc4ccccn4)ncnc32)cc1	0	0	0	0	0
COc1ccc(S(=O)(=O)Nc2ccc3c(c2)C(=O)N([C@H](C)CO)C[C@@H](C)[C@@H](CN(C)Cc2ccc(C(=O)Nc4ccccc4N)cc2)O3)cc1	-	-	-	-	0
Cc1ccc(S(=O)(=O)/C(C#N)=C/c2c(N3CC(C)OC(C)C3)nc3ccccn3c2=O)cc1 (stereo unspecified)	0	0	0	67	-
O=C(O)c1cccc(Nc2nc3ccccc3nc2NS(=O)(=O)c2ccc(F)cc2)c1	0	0	0	0	0
Cc1ccc(-c2ccc([C@H]3[C@H](CO)N4C(=O)CN(C(=O)c5ccncc5)C[C@@H]34)cc2)cc1	-	-	-	-	0
CCN(C)c1ccc(/C=N\n2nnnc2N)cc1	-	0	0	0	-
O=C(/C=C/c1ccc2c(c1)OCO2)Nc1nc2ccccc2s1	-	0	19	0	0
COc1ccc(C(=O)NCC(=O)OCC(=O)Nc2sccc2C#N)cc1OC	0	0	0	0	51
Cc1cc(C)cc(OCC(O)CN2CCC(CN3C(=O)c4cccc5cccc(c45)C3=O)CC2)c1 (stereo unspecified)	0	0	52	0	0
COCC(=O)N(C)C[C@@H]1Oc2cc(-c3ccc(C#N)cc3)ccc2S(=O)(=O)N([C@@H](C)CO)C[C@@H]1C	-	-	-	-	0
CNC(=O)C[C@@H]1CC[C@@H]2[C@H](COc3ccc(NC(=O)C4CC4)cc3C(=O)N2C)O1	-	-	-	-	0
CC1Cc2ccccc2N1C(=O)COC(=O)c1ccccc1NCCO (stereo unspecified)	-	0	0	66	0
SMILES	Neddylation inh	Bfl-1 A1 inh	dFosB activator	Vif imaging	GSIS activator
COc1ccccc1-c1c(C)nn2c(N3CCC(C)CC3)cc(C)nc12	38.3	0	0	0	0
CN1CCN(c2ccc(Nc3ccnc4cc(Cl)ccc34)cc2)CC1	0	0	57	0	0
CC(C)C#Cc1ccc2c(c1)O[C@@H](CN(C)C(=O)c1cccnc1)[C@@H](C)CN([C@H](C)CO)S2(=O)=O	-	-	-	-	0
CC(C)CC(=O)Nc1nnc(SCC(=O)NC2CCCCC2)s1	0	0	0	0	0
CN(C)c1ccc2nc3ccc(=O)cc-3sc2c1	0	-	-	-	-
C[C@H]1CN([C@@H](C)CO)S(=O)(=O)c2ccc(-c3ccc(C(=O)N(C)C)cc3)cc2O[C@@H]1CN(C)Cc1ccccc1C(=O)O	-	-	-	-	0
CCn1cc(C(=O)NC(=S)Nc2sc3c(c2C(=O)OC)CCCCCC3)cn1	0	0	0	0	74
